IMPase Li inh: cell-permeable IMPase inhibitors with lithium potentiation; CHO-M1 cells, IP1 TR-FRET (IP-One), carbachol + lithium; Potency, µM (doses to about 59.4 µM), for inactives: at the top dose activity, negative = IMPase inhibition, usual class: inhibitors; 210,000 compounds, 0.35% hits; AID 1457;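 further: IP1 builds up when IMPase is blocked and the TR-FRET signal falls; potency means the concentration at half of the fitted maximal effect; plate controls were basal vehicle for no effect and high inhibitor control for full effect; nearly all actives have a fitted effect of over 50% in size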
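Steps: plate 2000 CHO-M1 cells per well and culture 16–30 h; add compound and lithium; incubate 30 min, 37C; add d2-IP1 tracer and Eu cryptate anti-IP1 antibody in lysis buffer; read after 10 min at room temperature.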
IMPase cell inh: cell-permeable inhibitors of inositol monophosphatase (IMPase). inhibition (IP1 accumulation), % at 46.1 µM. P97697. CHO-M1 cells, IP1 accumulation, HTRF TR-FRET ratio. 120,000 tested, under 10 active; active means well fitted curve in the direction sought with a large enough effect in the signal ratio, not every such curve was filed as active; inconclusive means small, poorly fitted or top-dose-only effect, or a change in a side signal; inactive means no such curve, though single readings can be large or run the other way; the % refers to the signal ratio;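 further: cells stimulated with carbachol in lithium chloride buffer; plate controls were DMSO basal wells for no effect and reference inhibitor wells for full effect; higher means more IMPase inhibition seen as more IP1 and lower FRET ratio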
Target sequence (P97697 whole entry, looked up): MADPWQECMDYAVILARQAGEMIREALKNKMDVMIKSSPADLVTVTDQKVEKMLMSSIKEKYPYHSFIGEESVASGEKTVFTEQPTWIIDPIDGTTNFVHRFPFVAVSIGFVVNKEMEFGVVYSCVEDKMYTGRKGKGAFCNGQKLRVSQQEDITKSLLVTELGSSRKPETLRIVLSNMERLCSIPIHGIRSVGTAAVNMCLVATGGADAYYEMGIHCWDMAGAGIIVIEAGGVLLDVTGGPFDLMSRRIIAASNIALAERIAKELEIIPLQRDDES
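The IP-One HTRF competitive assay in carbachol-stimulated CHO-M1 cells quantifies cellular IP1. Compounds spanned up to 46 uM final, and activity is expressed as AC50 from concentration-response fits of the ratio and donor data.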
12-hLO inh: blocks human 12-lipoxygenase activity; P18054; purified 12-hLO, xylenol orange hydroperoxide absorbance; Potency, µM (doses to about 57.1 µM), for inactives: top-dose activity change, negative = inhibition, actives largely listed as inhibitors; 150,000 compounds, 0.12% hits; further: potency means the concentration at half of the fitted maximal effect; nearly all actives have a fitted effect of over 55% in size
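Purified human 12hLO (150 nM final) was preincubated with compounds for 15 min at room temperature in 25 mM Hepes pH 7.0, 0.01% Triton X-100, then reacted with 40 uM arachidonic acid for 30 min. Hydroperoxide was detected with ferrous iron/xylenol orange.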
ALDH1A1 inh: blocks purified human ALDH1A1 activity. Purified ALDH1A1, NADH fluorescence, propionaldehyde substrate. AID 1030. Potency, µM (series often up to 75.3 µM), inactives show at the top dose activity, negative = inhibition, hits mostly inhibitors. 220,000 compounds, 7.3% hits; active means well fitted inhibition curve with a large enough effect, not every such curve was filed as active; inconclusive means small, poorly fitted or top-dose-only effect, or another doubt; inactive means no such curve, though single readings can be large or run the other way;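 further: potency means the concentration at half of the fitted maximal effect; plate controls were no enzyme wells and a reference inhibitor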
Target sequence (P00352 whole entry, looked up): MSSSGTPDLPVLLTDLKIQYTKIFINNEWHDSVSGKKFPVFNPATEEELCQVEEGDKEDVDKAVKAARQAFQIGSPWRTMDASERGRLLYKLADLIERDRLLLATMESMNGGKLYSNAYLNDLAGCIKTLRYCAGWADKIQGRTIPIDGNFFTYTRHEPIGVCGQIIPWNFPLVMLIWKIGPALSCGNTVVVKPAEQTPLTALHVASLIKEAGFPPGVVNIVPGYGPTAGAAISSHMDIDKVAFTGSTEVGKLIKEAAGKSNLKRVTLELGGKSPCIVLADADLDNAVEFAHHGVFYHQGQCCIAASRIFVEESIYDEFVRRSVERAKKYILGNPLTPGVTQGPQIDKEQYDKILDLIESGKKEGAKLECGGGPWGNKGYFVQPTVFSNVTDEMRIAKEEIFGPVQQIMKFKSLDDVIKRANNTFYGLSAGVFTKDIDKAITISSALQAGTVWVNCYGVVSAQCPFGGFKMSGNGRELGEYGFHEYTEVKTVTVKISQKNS
PNC inhibitor: perinucleolar compartment assembly inhibition. PC3M PTB-GFP, PNC prevalence imaging, 16 h; hits give low values. activity change (PNC), negative = inhibition, % at 10 µM. 140,000 compounds, 3.1% hits. AID 2417;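 active means readout at or below -70, meaning at least 70% loss of cells showing the perinucleolar compartment, a nuclear body marking cancer cells; inconclusive means readout between -30 and a set limit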;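 further: plate controls were DMSO wells for no effect and camptothecin positive control wells for full effect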
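PC3M cells stably expressing PTB-GFP, 750–1000 cells/well, treated 16 h at 37 °C with compound (23 nl of library stock), in duplicate. After paraformaldehyde fixation and Hoechst stain, imaged at 20x; PNC prevalence scored by image analysis.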
HPGD block: blocks human HPGD enzyme activity; purified HPGD, NADH fluorescence kinetic, PGE2 substrate; Potency, µM, for inactives: at the top dose activity change, negative = inhibition, actives largely listed as inhibitors; 150,000 compounds, 4.3% hits; AID 894; active means well fitted inhibition curve with a large enough effect, not every such curve was filed as active; inconclusive means small, poorly fitted or top-dose-only effect, or another doubt; inactive means no such curve, though single readings can be large or run the other way; further: potency means the concentration at half of the fitted maximal effect
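NADH formation kinetics: reaction with 30 uM PGE2 and 1 mM NAD+ (final), 20 nM enzyme, Tris-HCl pH 8 with Tween 20, after 15 min compound preincubation at room temperature. Fluorescence change, last versus first of five reads.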
Active calls of the source: *; [ ] = dose if it differs, or a comment. A selection: hits, their analogues and other compounds. The true share with any hit is near 11%. Unless noted, the call rests on the fitted dose curve; in most records, active means well fitted curve in the direction sought with a large enough effect; inconclusive means small, poorly fitted or top-dose-only effect, or another doubt; inactive means no such curve, though single readings can be large; an effect the other way counts as inactive or inconclusive. Unless noted, on the % scale 0 is the no-effect control and ±100 the full control effect.

How did O=C(c1ccccc1)c1nc2ccccc2[nH]c1=O do in these assays?
IMPase Li inh: -16.3%[38.3 µM]; IMPase cell inh: 1.5; 12-hLO inh: -2.8%; ALDH1A1 inh: 2.9%; PNC inhibitor: -27.1; HPGD block: 25.1µM*

What do the screens show for `CCOC(=O)CN1C(=O)N[C@H](c2ccc(Br)cc2)C(C(C)=O)=C1C`?
IMPase Li inh: 6.7%; 12-hLO inh: -6.3%; ALDH1A1 inh: 14.1µM*; PNC inhibitor: -5.9; HPGD block: -23.4%

How did O=C(Nc1nc(-c2ccccn2)cs1)c1cc(Cl)ccc1[N+](=O)[O-] do in these assays?
IMPase Li inh: -4.1%; ALDH1A1 inh: 10µM*

Results for N#Cc1cc2c(nc1SCc1ccccc1)CCC2 ?
IMPase Li inh: inconclusive; IMPase cell inh: 2.5[0.369 µM]; 12-hLO inh: 1.4%; ALDH1A1 inh: inconclusive; PNC inhibitor: 0.9; HPGD block: -1.6%

What do the screens show for `CCOc1cccc(CNc2ccc(O)cc2)c1OCc1ccc(Cl)cc1`?
IMPase Li inh: 30.1%[38.3 µM]; IMPase cell inh: 17.9; 12-hLO inh: 9.4%; ALDH1A1 inh: 2.24µM*; PNC inhibitor: 5.9; HPGD block: -19.1%

Results for N#Cc1cccc(NC(=O)N2CCCC3(CCN(C(=O)c4ccco4)CC3)C2)c1 ?
IMPase Li inh: 20.0%; 12-hLO inh: 4.1%; ALDH1A1 inh: 22.4µM*; HPGD block: -22.6%

Results for CCSC(C)CC1C/C(=N/O)c2c(CC)noc2C1 (stereo not drawn) ?
IMPase Li inh: 47.8%[38.3 µM]; IMPase cell inh: 11.1; 12-hLO inh: -6.0%; ALDH1A1 inh: -12.1%; PNC inhibitor: -86.0*; HPGD block: inconclusive

What do the screens show for `CC(C)[C@@H](CC(=O)N[C@@H]1CCNC[C@H]1C(=O)N[C@H](CC(=O)N[C@@H](CCC(=O)O)CC(=O)O)Cc1c[nH]c2ccccc12)NC(=O)C[C@H](CO)NC(=O)[C@@H]1CCCC[C@H]1N`?
IMPase Li inh: 1.8%; 12-hLO inh: 4.2%; ALDH1A1 inh: inconclusive; HPGD block: -15.7%

What do the screens show for `Cc1cc(=O)n(CC=C(Cl)Cl)c2ccccc12`?
IMPase Li inh: 10.7%[38.3 µM]; IMPase cell inh: 0.7; 12-hLO inh: -5.9%; ALDH1A1 inh: inconclusive; PNC inhibitor: inconclusive; HPGD block: 7.94µM*

Results for N[C@@H](CO)C(=O)O ?
IMPase Li inh: 11.9%; IMPase cell inh: -4.1; 12-hLO inh: -6.4%; ALDH1A1 inh: 0.6%; HPGD block: -1.7%

What do the screens show for `O=[N+]([O-])/C=C/c1cn(Cc2ccccc2)c2ccccc12`?
IMPase Li inh: 22.9%[38.3 µM]; IMPase cell inh: 23.3; 12-hLO inh: -6.9%; ALDH1A1 inh: 15.8µM*; PNC inhibitor: 18.6; HPGD block: -24.9%

What do the screens show for `CC(=NC1CC1)c1c(-c2ccccc2)[nH]n(-c2nc3ccccc3s2)c1=O`?
IMPase Li inh: 30.2%[38.3 µM]; IMPase cell inh: -3.9; 12-hLO inh: 21.3%; ALDH1A1 inh: -2.2%; PNC inhibitor: 78.0; HPGD block: -9.9%

What do the screens show for `Cc1ccc(NS(=O)(=O)c2cc(C(=O)NCc3ccccn3)ccc2Cl)cc1`?
IMPase Li inh: -13.4%[38.3 µM]; IMPase cell inh: -11.2; 12-hLO inh: 1.9%; ALDH1A1 inh: 10.9%; PNC inhibitor: 49.2; HPGD block: -7.0%

What do the screens show for `COc1cc(OC)cc(-c2sc3ccccc3c(=O)c2I)c1`?
IMPase Li inh: 1.2%; 12-hLO inh: -1.5%[0.00818 µM]; ALDH1A1 inh: -15.0%; HPGD block: inconclusive

Results for COc1ccc(OC)c(Nc2cc(C)nc3nc(C)nn23)c1 ?
IMPase Li inh: 18.8%[38.3 µM]; IMPase cell inh: -5.7; 12-hLO inh: -0.3%; ALDH1A1 inh: 0.6%; PNC inhibitor: 7.2; HPGD block: 2µM*

Results for CC1(C)NC(=O)N(CCCCOc2ccc3ccccc3c2Cl)C1=O ?
IMPase Li inh: 31.6%[38.3 µM]; IMPase cell inh: -0.7; 12-hLO inh: 6.7%; ALDH1A1 inh: 17.8µM*; PNC inhibitor: 31.3; HPGD block: -27.6%

How did CCOC(=O)c1c(N)ssc1=S do in these assays?
IMPase Li inh: -5.3%; IMPase cell inh: 0.8; 12-hLO inh: -1.9%; ALDH1A1 inh: 3.16µM*; PNC inhibitor: inconclusive; HPGD block: 25.1µM*

What do the screens show for `c1ccc(SC(Sc2ccccc2)c2ccc3c(c2)OCO3)cc1`?
IMPase Li inh: 8.6%; 12-hLO inh: 1.4%[11.4 µM]; ALDH1A1 inh: 0.5%[13.5 µM]; HPGD block: -1.7%

How did Cc1ccc(S(=O)(=O)Cn2nnnc2CN2CCN(C(=O)c3ccco3)CC2)cc1 do in these assays?
IMPase Li inh: 3.0%[38.3 µM]; IMPase cell inh: 1.9; 12-hLO inh: -3.0%; ALDH1A1 inh: inconclusive; PNC inhibitor: 52.9; HPGD block: -9.6%

What do the screens show for `C=CCn1c(O)c(N=NC(=O)c2ccccc2NS(=O)(=O)c2cccs2)c2ccccc21`?
IMPase cell inh: 0.6; 12-hLO inh: -2.1%; ALDH1A1 inh: 4.47µM*; PNC inhibitor: 5.1

Results for CC(=O)c1cccc(NC(=S)Nc2ccn(Cc3cccc4ccccc34)n2)c1 ?
IMPase Li inh: 1.8%; ALDH1A1 inh: 0.794µM*

What do the screens show for `CS(=O)c1nc(-c2ccc(Br)cc2)cc(-c2ccccc2)c1C#N` (stereo not drawn)?
IMPase Li inh: 27.5%[38.3 µM]; IMPase cell inh: -3.3; 12-hLO inh: -15.2%; ALDH1A1 inh: 12.6µM*; PNC inhibitor: 8.9; HPGD block: 7.3%

What do the screens show for `O=C(Nc1ccccc1Cl)c1ccc(-n2cccn2)c([N+](=O)[O-])c1`?
IMPase Li inh: 4.3%; ALDH1A1 inh: 8.91µM*

How did CCOc1cc(/C=C(\C#N)C(=O)NCC2CCCO2)ccc1O (stereo not drawn) do in these assays?
IMPase Li inh: 23.6%; IMPase cell inh: 4.1; 12-hLO inh: -5.1%; ALDH1A1 inh: 28.2µM*; PNC inhibitor: inconclusive; HPGD block: inconclusive

How did COc1ccc(-c2nc3ccccc3n3c(-c4cccc(C)c4)c4c(=O)n(C)c(=O)n(C)c4c23)cc1OC do in these assays?
IMPase cell inh: 14.5

How did Cc1ccc(-c2nnc3c4ccccc4c(C)nn23)cc1NC(=O)c1ccccc1 do in these assays?
IMPase cell inh: -3.6

Results for COc1ccc(C(=O)CSc2nnc(CNc3ccc(F)cc3)o2)cc1 ?
IMPase Li inh: -5.8%; ALDH1A1 inh: inconclusive

What do the screens show for `Cc1cnc(CNc2ccnc(-c3ccccc3Cl)n2)cn1`?
IMPase Li inh: -3.5%; 12-hLO inh: -0.8%; ALDH1A1 inh: -3.4%; HPGD block: -5.3%

What do the screens show for `Cc1cc(Cl)cc(Br)c1OCCCN1C(=O)NC(C)(C)C1=O`?
IMPase Li inh: 1.8%[38.3 µM]; IMPase cell inh: 1.9; 12-hLO inh: 0.0%; ALDH1A1 inh: inconclusive; PNC inhibitor: -80.5*; HPGD block: -16.6%

Results for O=C1OCCC1Sc1nnnn1-c1ccccc1 (stereo not drawn) ?
IMPase Li inh: -10.1%[38.3 µM]; IMPase cell inh: 4.7; 12-hLO inh: -1.5%; ALDH1A1 inh: inconclusive; PNC inhibitor: 44.4; HPGD block: -12.1%

How did O=c1[nH]c(Cc2ccc(F)cc2)nc2scc(-c3ccc(F)cc3)c12 do in these assays?
IMPase Li inh: -20.0%; 12-hLO inh: 0.7%; ALDH1A1 inh: 31.6µM*; PNC inhibitor: 35.2; HPGD block: 22.4µM*
